Compounds with a hit are over-represented: about 11% of the library has one in this group of screens.
HPGD block – blocks human HPGD enzyme activity; purified HPGD, NADH fluorescence kinetic, PGE2 substrate; 150,000 compounds, 4.3% hits; P15428; Potency, µM, hits mostly inhibitors
Target sequence (P15428 whole entry, looked up): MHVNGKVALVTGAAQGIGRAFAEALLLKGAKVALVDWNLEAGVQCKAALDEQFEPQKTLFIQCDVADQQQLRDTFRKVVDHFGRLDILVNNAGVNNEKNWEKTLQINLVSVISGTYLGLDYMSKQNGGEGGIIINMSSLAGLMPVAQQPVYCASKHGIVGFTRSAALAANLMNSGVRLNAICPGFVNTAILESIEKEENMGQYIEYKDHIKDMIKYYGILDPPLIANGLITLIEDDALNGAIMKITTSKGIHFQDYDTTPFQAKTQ
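NADH formation kinetics: reaction with 30 uM PGE2 and 1 mM NAD+ (final), 20 nM enzyme, Tris-HCl pH 8 with Tween 20, after 15 min compound preincubation at room temperature. Fluorescence change, last versus first of five reads.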
ALDH1A1 block – blocks purified human ALDH1A1 activity | Potency, µM (top dose mostly 75.3 µM), usual class: inhibitors | Purified ALDH1A1, NADH fluorescence, propionaldehyde substrate | P00352 | 220,000 compounds, 7.3% hits
PNC assembly inh – blocks assembly of the perinucleolar compartment. activity change (PNC), negative = inhibition, % at 10 µM. 140,000 compounds, 3.1% hits. PC3M PTB-GFP, PNC prevalence imaging, 16 h; stronger effect = lower value. AID 2417;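 active = readout at or below -70, meaning at least 70% loss of cells showing the perinucleolar compartment, a nuclear body marking cancer cells; inconclusive = readout between -30 and a set limit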
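Read-out is percentage of cells bearing a perinucleolar compartment, from automated 20x imaging of fixed, Hoechst-stained PC3M PTB-GFP cells. Cells were seeded 4 h, then exposed 16 h to compound (23 nl of library stock) in duplicate plates.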
Large screens that a line does not name were inactive. Unless noted, calls follow the shape of the dose curve; as a rule, active = well fitted inhibition curve with a large enough effect (not every such curve was filed as active); inconclusive = small, poorly fitted or top-dose-only effect, or another doubt; inactive = no such curve, though single readings can be large or run the other way.

O=[N+]([O-])c1cccc(/C=N/n2c(COc3ccccc3)n[nH]c2=S)c1	HPGD block 4µM, ALDH1A1 block inconclusive
COc1ccccc1-c1cc(C(F)(F)F)nc(S(=O)(=O)CCCC(=O)N2CCOCC2)n1	HPGD block 14.1µM
COc1ccc(NS(=O)(=O)c2ccc(C)c(NC(=O)c3ccc(C)c(S(=O)(=O)N4CCOCC4)c3)c2)cc1	PNC assembly inh inconclusive
CC1(C)CC(=O)C(C=NCCN2CCN(CC(=O)Nc3ccccc3)CC2)=C(O)C1	ALDH1A1 block inconclusive
FC(F)(F)c1cnc(-c2cnc(-c3ccncc3)nc2)c(Cl)c1	ALDH1A1 block 18µM (no result: HPGD block, PNC assembly inh)
O=C(Nc1nc2c(c(=O)[nH]1)CCCC2)C1CC1	none
NC(=O)CN1C(=O)C(O)(CC(=O)c2ccccc2O)c2ccccc21 (stereo not drawn)	ALDH1A1 block inconclusive
Cc1ccccc1CN1CCN(CC(=O)NCc2ccc3c(c2)OCO3)C1=O	ALDH1A1 block 13µM
Cc1cc(C(=O)NC(CC(C)C)C(=O)O)cc(C)c1[N+](=O)[O-] (stereo not drawn)	ALDH1A1 block 7.1µM
COCCNC(C(=O)Nc1ccc(C)cc1[N+](=O)[O-])c1ccccc1 (stereo not drawn)	ALDH1A1 block 25.1µM (no result: HPGD block, PNC assembly inh)
CCCn1c(C)nc2c(N(C)CCN(C)C)nc(C)nc21	none (no result: PNC assembly inh)
Cc1cccc(S(=O)(=O)Nc2cccc(-c3cn4ccsc4n3)c2)c1	ALDH1A1 block 10µM, PNC assembly inh inconclusive
COc1ccc(-c2cn[nH]c2-c2ccc(OCc3ccccc3F)cc2O)cc1OC	none (no result: HPGD block, PNC assembly inh)
CS(=O)(=O)N(CC(=O)NCCSCc1ccccc1)c1ccccc1	ALDH1A1 block 28µM (no result: HPGD block, PNC assembly inh)
O=C(c1cc2nc(-c3ccc(F)cc3)cc(C(F)(F)F)n2n1)N1CCCCC1c1cccnc1 (stereo not drawn)	ALDH1A1 block 14µM (no result: HPGD block, PNC assembly inh)
C#Cc1ccc([C@@H]2C=C(C(=O)O)O[C@H](OCc3ccc(CO)cc3)C2)cc1	none (no result: HPGD block, PNC assembly inh)
CCCCCCCCCCCCCCCCOCC(COP(=O)([O-])OCC[N+](C)(C)C)OC (stereo not drawn)	none (no result: PNC assembly inh)
Cc1cc(C)nc(NC(=S)Nc2cccc(Cl)c2Cl)c1	none (no result: HPGD block, PNC assembly inh)
Cc1csc(SCc2ccc(C(=O)O)cc2)n1	PNC assembly inh -111
CC(C)Cn1c(-c2ccc(Cl)cc2)cnc1SCC(=O)N1CCOCC1	none
COC(=O)c1c(C)[nH]c(O)c1C=Nc1ccc(Oc2ccccc2)cc1	none (no result: HPGD block, PNC assembly inh)
Cc1c(Cl)c(C(=O)NNC(=S)Nc2ccc(F)cc2)nn1C	none (no result: HPGD block, PNC assembly inh)
Cc1cccc(NC(=O)/C(C#N)=C\c2cccnc2)c1	none
CC1CCc2c(C(=O)N3CCN(S(=O)(=O)c4cccs4)CC3)csc2C1 (stereo not drawn)	ALDH1A1 block inconclusive
COc1ccc(CCN2C(=O)CC(Nc3ccc(N4CCOCC4)cc3)C2=O)cc1OC (stereo not drawn)	ALDH1A1 block inconclusive
CC(C)(C)C(=O)c1cn(CC(=O)NCc2ccc3c(c2)OCO3)c2ccccc12	ALDH1A1 block inconclusive
COc1ccc2c(c1)O[C@@H](c1ccc3c(c1)OCO3)[C@H](OC(=O)Nc1cc(OC)c(OC)c(OC)c1)C2=O	PNC assembly inh inconclusive
O=C(Cn1c(=O)sc2ccccc21)NCCOc1ccccc1F	none
CCc1cccc(OCCN2CCCC2)c1	ALDH1A1 block 22.4µM, PNC assembly inh inconclusive
CCOC(=O)C(NCc1ccccn1)(NC(=O)c1cccnc1)C(F)(F)F (stereo not drawn)	PNC assembly inh -86.1
NCCC(O)C(=O)NC1C[C@@H](N)[C@H](O[C@@H]2OC(CN)C(O)C(O)C2O)C(O)[C@H]1O[C@H]1OC(CO)C(O)C(N)C1O (stereo partly drawn)	none (no result: PNC assembly inh)
CC(Nc1nc(-c2ccc3c(c2)NC(=O)CO3)cs1)c1ccccc1 (stereo not drawn)	ALDH1A1 block 6.31µM (no result: HPGD block, PNC assembly inh)
COc1cccc(C(=O)N2CCN(C(=O)c3cccc4ccccc34)CC2)c1OC	ALDH1A1 block inconclusive
O=C1C(=C(c2ccccc2)c2ccccc2)Nc2ccccc21	ALDH1A1 block 0.71µM, PNC assembly inh inconclusive
CC(C)(C)Cc1nnc(NC(=O)Cc2ccc([N+](=O)[O-])cc2)s1	HPGD block 14µM, ALDH1A1 block 11µM
CCN(CCn1cccn1)Cc1c(C(=O)N2C[C@@H](C)O[C@@H](C)C2)nc2ccc(Cl)cn12	none (no result: HPGD block, PNC assembly inh)
CCCCCCCN=CC1=C(O)CC(c2ccccc2)CC1=O (stereo not drawn)	none
COc1ccc(N=c2oc3c(OC)cccc3cc2C(=O)NCc2ccco2)c(OC)c1	ALDH1A1 block inconclusive (no result: HPGD block)
CSc1nnc2c(n1)[nH]c1c(C)cccc12	HPGD block inconclusive
CCc1[nH]c(=O)c(C#N)c2c1CCCC2	HPGD block inconclusive, ALDH1A1 block inconclusive
O=Cc1cc([N+](=O)[O-])ccc1N1CCOCC1	ALDH1A1 block inconclusive
CCCc1[nH]nc2c1C(c1ccncc1)C(C#N)=C(N)O2 (stereo not drawn)	ALDH1A1 block 14µM
CN(C)C=NC(=O)c1cc(C(=O)c2ccc(Cl)cc2)c[nH]1	none (no result: HPGD block, PNC assembly inh)
Cc1ccc(C)c(NC(=O)C2CC=CCC2C(=O)O)c1 (stereo not drawn)	none
Cc1cc(C)n(-c2nnc(Cl)c3ccccc23)n1	ALDH1A1 block 3.5µM (no result: HPGD block, PNC assembly inh)
COc1cccc(C2=NOC(C(=O)Nc3ccc(OC)c(OC)c3)C2)c1 (stereo not drawn)	none
COc1ccc(S(=O)(=O)N(CCc2ccccc2)CC(=O)NCCCO)cc1	ALDH1A1 block 8.9µM
CCOC(=O)CC(=O)CSc1nc2sc(C)cc2c(=O)n1Cc1ccco1	HPGD block 28µM, ALDH1A1 block 0.56µM
CCNC(=O)CC1C(=O)N(c2ccc(F)cc2)C(=O)N1CCC(C)C (stereo not drawn)	none
CC(C(=O)NC(=O)NCc1ccccc1)N1C(=O)c2ccccc2C1=O (stereo not drawn)	none
Cn1c(N2CCN(C(=O)Nc3ccc(C(F)(F)F)cc3)CC2)nc2ccccc21	none
CCOC(=O)N1CCC(NC(=O)C2CCN(C(=O)c3cc4oc(C)cc4n3Cc3c(F)cccc3Cl)CC2)CC1	ALDH1A1 block 20µM (no result: HPGD block, PNC assembly inh)
C[C@@](N)(C(=O)O)c1cccc(CC(=O)O)c1	none (no result: PNC assembly inh)
C[N+](C)(C)c1ccc([C@H](N)C(=O)O)cc1	none (no result: PNC assembly inh)
O=C(c1ccc(Cl)cc1)[C@@H]1[C@@H]2C(=O)N(c3ccc(Cl)cc3)C(=O)[C@@H]2C2c3ccccc3C=NN21 (stereo partly drawn)	ALDH1A1 block inconclusive
CSc1ccc(Cl)c(C(=O)OCC(=O)NCc2ccco2)c1	HPGD block inconclusive, ALDH1A1 block inconclusive
CC1(C)Cc2nc3oc4c(=S)nc[nH]c4c3cc2CO1	HPGD block 28.2µM, ALDH1A1 block 3.16µM
COc1ccc(-c2cc(=O)c3c(O)c(OC)c(OC)c(OC)c3o2)cc1OC	ALDH1A1 block 20µM (no result: PNC assembly inh)
Cc1ccccc1OCC(=O)N/N=C/c1ccco1	none
N=c1n(-c2ccccc2)c(O)cc(=O)n1-c1ccccc1	none
Cc1nc(N2CCOCC2)nc(OCCN2CCOCC2)c1[N+](=O)[O-]	PNC assembly inh inconclusive
O=C(c1cccc(F)c1)N1CCC[C@@]2(CCN(c3ccccn3)C2)C1	ALDH1A1 block inconclusive (no result: PNC assembly inh)
CC(C)(C)c1ccc(-c2n[nH]c(=S)n2C2CCCC2)cc1	HPGD block inconclusive, ALDH1A1 block inconclusive
Cn1cccc1C(=O)N1CCC2(CCN(Cc3ccc(C#N)cc3)CC2)CC1	none (no result: PNC assembly inh)
O=c1[nH]c(=O)n(Cc2ccccc2)c2nc(-c3ccco3)cc(C(F)(F)F)c12	HPGD block inconclusive, ALDH1A1 block inconclusive
Cc1nn(-c2ccccc2)c(C)c1C(=O)Oc1ccccc1	none (no result: HPGD block, PNC assembly inh)
